# Compound activity: PubChem BioAssay, several laboratories
# Shown are actives, neighbours in structure and some others; about 3.7% of the full set was active somewhere.
# tim10-1 inh: tim10-1 yeast growth inhibition. S. cerevisiae tim10-1 ts strain growth, BacTiter-Glo, 24 h. inhibition, % at 20 µM. 330,000 tested, 2.2% active. AID 463190;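 active means inhibition of at least 40%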;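 further: mutant grown at 25 °C; 0% = DMSO wells with yeast and 100% = wells holding no yeast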
# TIM10 inh: growth inhibitors of TIM10 yeast strain | S. cerevisiae TIM10 strain growth, BacTiter-Glo luminescence, 24 h | inhibition, % at 10 µM | 330,000 tested, 1.4% active;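 active means inhibition of 40% or more at the single tested concentration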;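 further: wild-type TIM10 isogenic control strain grown at permissive 25 °C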
# PfHsp90 yeast 2: inhibits growth of yeast expressing Plasmodium falciparum Hsp90; S. cerevisiae expressing PfHsp90, BacTiter-Glo ATP, 48 h; yeast lacking PDR1 and PDR3 efflux regulators; inhibition, % at 9.4 µM; 310,000 tested, 0.32% active;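 active means every replicate shows inhibition above about 80%, whatever the replicate mean, limit read from the data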;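 further: 0% = DMSO neutral controls and 100% = 20 µM radicicol positive controls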
# tim23-1 inh: inhibits growth of tim23-1 mutant yeast | inhibition, % at 20 µM | 330,000 tested, 1.3% active | AID 463212 | S. cerevisiae tim23-1 growth, BacTiter-Glo luminescence, 24 h;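 active means growth inhibition of the mutant yeast at or above 50%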;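 further: temperature-sensitive mutant grown at 25 °C; plate controls were DMSO-treated mutant yeast for no effect and medium wells lacking yeast for full effect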
# NALP3 yeast inh: NALP3 inhibition in yeast | inhibition, % at 10 µM | 330,000 tested, 0.39% active | Yeast reconstituted NLRP3/ASC/caspase-1, beta-gal luminescence, 24 h | AID 2825;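 active means inhibition of 50% or more; inactive means inhibition below 50%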;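 further: plate controls were induced DMSO wells for no effect and uninduced yeast grown without galactose for full effect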
# tim10-1 confirm: confirmation of tim10-1 mutant yeast growth inhibitors; 7,400 tested, 56% active; AID 463213; shares compounds with tim10-1 inh; inhibition, % at 20 µM; S. cerevisiae tim10-1 ts strain growth, BacTiter-Glo, 24 h;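 active means inhibition of yeast growth at or above a set limit in either of two repeat tests at 20 µM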;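 further: tim10-1 mutant grown at permissive 25 °C to find synthetic lethal compounds; 0% = DMSO yeast wells and 100% = medium wells without yeast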
# tim10 confirm: TIM10 yeast growth inhibition, confirmed | shares compounds with TIM10 inh | inhibition, % at 10 µM | 4,600 tested, 63% active | S. cerevisiae tim10 strain growth, BacTiter-Glo luminescence, 24 h;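 active means inhibition of yeast growth at or above a set limit in either of two replicates at 10 µM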;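 further: this counterscreen used the strain with wild-type TIM10; 0% = yeast with DMSO and 100% = medium wells lacking yeast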
# tim23-1 conf: confirmation of tim23-1 mutant yeast growth inhibitors; shares compounds with tim23-1 inh; S. cerevisiae tim23-1 growth, BacTiter-Glo luminescence, 24 h; inhibition, % at 20 µM; 4,400 tested, 83% active;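 active means inhibition above about 39% in either of two replicate wells at 20 µM, limit read from the data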;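 further: temperature-sensitive tim23-1 mutant grown at 25 °C; 0% = DMSO wells with yeast and 100% = medium wells without yeast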
# * hit, by the source's call; . = no result given.
SMILES,tim10-1 inh,TIM10 inh,PfHsp90 yeast 2,tim23-1 inh,NALP3 yeast inh,tim10-1 confirm,tim10 confirm,tim23-1 conf
COc1ccc(C2=CC(=O)N(Nc3ccccc3)C2=O)cc1,48.5*,54.4*,.,81.2*,44.1,50.3*,55.3*,77.2*
COc1cc2c3c(c1)C(C)=CC(C)(C)N3C(=O)C2=O,41.3*,11.6,1.1,56.7*,18.4,27.9,.,57.3*
c1ccc(N2CC3COc4ccccc4C3=N2)cc1 (stereo not drawn),.,.,-23.5,.,.,.,.,.
CCCCCCCCCC[N+](C)(C)CC/C=C1/c2ccccc2Sc2ccc(Cl)cc21,98.0*,83.3*,105.8*,91.8*,2.1,96.8*,86.4*,94.4*
O=C(CNC(=O)c1ccc(F)cc1)NCc1ccc(S(=O)(=O)N2CCOCC2)cc1,0.6,4.4,.,20.8,13.3,.,.,.
CCOC(=O)Nc1ccc(Oc2ccccc2)cc1,26.9,19.6,.,8.7,46.6,.,.,.
COc1cccc(-c2cc(C(=O)N3CC4(C)CC3CC(C)(C)C4)no2)c1 (stereo not drawn),33.2,25.9,.,43.6,-2.8,.,.,.
Cc1nc(-c2ccc(NC(=O)c3ccco3)cc2)cs1,50.9*,42.9*,51.2,67.5*,44.2,22.0,49.5*,66.7*
O=C(O)c1cnc(-c2ccccc2)nc1Sc1ccc(Cl)cc1Cl,53.5*,12.6,.,51.0*,2.0,14.7,.,-43.5
CCN(CC)c1nc(-c2ccccn2)nc(-c2ccccc2)c1C#N,58.1*,60.2*,-73.2,57.6*,9.1,51.3*,65.0*,53.3*
Cc1ccc(-c2nc(N/N=C/c3cccnc3)c3ccccc3n2)cc1,75.8*,66.2*,16.9,84.3*,18.8,73.9*,59.0*,85.2*
NS(=O)(=O)c1ccc(-c2c(-c3ccccc3)sc3ccccc23)cc1,16.3,-1.2,2.1,29.6,7.5,.,.,.
COc1ccc(S(=O)(=O)N2CCCC2CNC(=O)C(=O)NCc2cccs2)cc1 (stereo not drawn),2.0,-1.0,-9.3,-4.1,10.4,.,.,.
CC1(C)CC(NC(=O)C2CCN(S(=O)(=O)c3ccc(Cl)c(C(F)(F)F)c3)CC2)CC(C)(C)N1,.,.,3.8,.,.,.,.,.
COc1cccc(NC=C2C(=O)OC3(CCCCC3)OC2=O)c1,66.1*,57.9*,-5.5,73.9*,23.2,69.8*,72.2*,74.2*
COc1ccccc1NC(=O)c1ccc([N+](=O)[O-])o1,66.3*,47.2*,.,78.6*,17.8,56.2*,45.8*,72.3*
CCCC(=O)Nc1nc(-c2ccc(Cl)s2)cs1,-25.1,-11.7,-21.5,29.0,42.9,.,.,.
O=[N+]([O-])c1cnc(Nc2ccc(Cl)cn2)c([N+](=O)[O-])c1,73.1*,49.6*,-41.1,73.1*,28.3,69.0*,32.8*,81.3*
CCOC(=O)C1(Cc2ccc(Cl)cc2)CCN(Cc2nccn2CC)CC1,28.1,15.4,8.1,-11.2,0.3,.,.,.
C=CCOC(=O)C(C#N)c1nc2ccccc2nc1N1CCN(Cc2ccccc2)CC1 (stereo not drawn),46.5*,36.1,1.2,50.3*,7.4,36.4*,.,43.5*
CC1(C)C(CO)=CC(=O)C2=C1SCC(=O)N2,0.5,12.5,-9.8,1.1,-3.0,.,.,.
CC(=O)C1=C(C)NC(SCC(=O)c2ccc(Cl)cc2Cl)=C(C#N)C1c1ccco1 (stereo not drawn),54.9*,27.1,-22.9,52.8*,12.0,42.5*,.,49.7*
Cc1ccc(SCc2[nH]nc3c2C(c2ccco2)C(C#N)=C(N)O3)cc1 (stereo not drawn),70.8*,37.7,-8.1,68.2*,-7.1,55.0*,.,50.5*
CCN(CC)c1nc(OCCNC(=O)Nc2ccccc2)nc(N(CC)CC)n1,41.8*,26.5,-8.6,61.6*,23.5,34.8*,.,49.7*
CCn1c(C)cc(/C=C2\NC(=O)N(Cc3ccc(Cl)cc3)C2=O)c1C,20.0,8.9,-1.7,11.4,15.3,.,.,.
CC(=O)NCCn1c(SCc2ccc(C)cc2C)nc2ccccc2c1=O,40.1*,34.1,4.2,55.9*,17.9,27.2,.,33.3
